Consider 6 compounds from PubChem BioAssay (Tox21).

A number with no mark means an inactive call. Records with an inconclusive call do not appear. Active and inactive are the calls of the source. Unless noted, the call rests on the fitted dose curve; in most records, active means well fitted curve in the direction sought with a large enough effect in the repeat runs; inconclusive means weak or mixed curves; inactive means no such curve, though single readings can be large; an effect the other way counts as inactive or inconclusive.

Experiment [1] in a line: qHTS assay to identify small molecule antagonists of the constitutive androstane receptor (CAR) signaling pathway - cell viability counter screen (AID 1224837). Further: nearly all actives have a fitted effect of over 45% in size. Further: potency means the concentration at half of the fitted maximal effect. The method in brief:
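HepG2-CYP2B6-hCAR cells, 2500/well, 4 hr pre-incubation; compound titration, 15 conc.; CITCO 50 nM final; 23 hr, 37 C/5% CO2; CellTiter-Fluor, fluorescence intensity.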

Experiment [2] concerns the target Nuclear receptor subfamily 1 group I member 3 (Homo sapiens) (UniProt Q14994). Briefly: qHTS assay to identify small molecule antagonists of the constitutive androstane receptor (CAR) signaling pathway (AID 1224838).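 Further: HepG2 cells stably expressing hCAR with CYP2B6 luciferase reporter stimulated by CITCO; nearly all actives have a fitted effect of over 40% in size.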 Further: potency means the concentration at half of the fitted maximal effect. The method in brief: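 HepG2-CYP2B6-hCAR cells; 4 h pre-incubation; cpd (15 conc) + CITCO 50 nM final; 24 h, 37 C/5% CO2; ONE-Glo, luminescence.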
Background: qHTS replaces the single test concentration by a dilution series.

Experiment [3] has the same target. Briefly: qHTS assay to identify small molecule agonists of the constitutive androstane receptor (CAR) signaling pathway (AID 1224839). Further: nearly all actives have a fitted effect of over 15% in size. Further: potency means the concentration at half of the fitted maximal effect.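 On activation: HepG2 cells stably carrying human CAR and a CYP2B6 luciferase reporter.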 The method in brief:
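Cells were plated and incubated 4 hrs, then dosed with compounds at 15 concentrations. PK11195 was added to 0.75 uM final. After 24 hrs at 37 C, luciferase luminescence was measured.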

A short description of experiment [4]: qHTS assay to identify small molecule antagonists of the estrogen related receptor signaling pathway with the pleiotropic PPARgamma coactivator (PGC) from Tox21 10K library - cell viability counter screen (AID 1224840; active means well fitted cell-killing curve with a large enough effect in the repeat runs, not every such curve was filed as active; further: nearly all actives have a fitted effect of over 40% in size; further: potency means the concentration at half of the fitted maximal effect). The method in brief: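 PGC/ERR cells, 2,000/well; 6 h pre-incubation 37 C/5% CO2; cpd in DMSO via pin tool; 17.5 h 37 C; CellTiter-Fluor, 30 min; fluorescence.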

Experiment [5] is described as follows: qHTS assay to identify small molecule antagonists of the estrogen related receptor signaling pathway with the pleiotropic PPARgamma coactivator (PGC) from Tox21 10K library (AID 1224841; call rule not given here; further: actives are mostly falling curves and most rising ones were filed inactive; nearly all actives have a fitted effect of over 50% in size; further: potency means the concentration at half of the fitted maximal effect). The method in brief:
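PGC/ERR cell line, 2,000 cells/well; 6 h pre-incubation 37 C/5% CO2; compounds (DMSO) pinned in; 18 h, 37 C; One-Glo, 30 min RT; luminescence.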

Experiment [6] in a line: qHTS assay to identify small molecule agonists of the estrogen related receptor signaling pathway with the pleiotropic PPARgamma coactivator (PGC) from Tox21 10K library (AID 1224842). Further: nearly all actives have a fitted effect of over 15% in size. Further: potency means the concentration at half of the fitted maximal effect. The method in brief: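 PGC/ERR reporter cells (NTP line) were seeded 2,000 per well, rested 6 h at 37 C/5% CO2, then pin-dosed with compounds in DMSO for 18 h at 37 C; luciferase read by One-Glo luminescence after 30 min at room temperature.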

For experiment [7], the target named is Thyrotropin receptor (Homo sapiens) (UniProt P16473). In words: qHTS assay to identify small molecule agonists of the thyroid stimulating hormone receptor (TSHR) signaling pathway (AID 1224843; calls by dose curve; further: nearly all actives have a fitted effect of over 45% in size). The method in brief:
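Cell line HEK293 with TSHR; density 800/well. Exposure 30 min RT. Readout HTRF cAMP (cAMP-d2/anti-cAMP-cryptate), 1 h RT before reading.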

Experiment [8] in a line: qHTS assay to identify small molecule agonists of the hypoxia (HIF-1) signaling pathway - cell viability counter screen (AID 1224844; calls by dose curve; further: nearly all actives have a fitted effect of over 50% in size; further: potency means the concentration at half of the fitted maximal effect). An outline of the steps: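 ME-180 HRE-bla cells, 2,000/well, 0.5% dialyzed FBS; 5 hr settle, 17 hr compound at 37C/5% CO2; CCF4-AM reporter read first, then CellTiter-Glo luminescence after 30 min RT.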
Experiment [9] is described as follows: qHTS assay to identify small molecule agonists of H2AX (AID 1224845; active means well fitted activation curve with a large enough effect in the signal ratio in the repeat runs, not every such curve was filed as active; the % refers to the signal ratio). An outline of the steps: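 Wild-type CHO-K1 cells plated overnight, then exposed 3 hr at 37C to compounds at 15 concentrations (0.76% DMSO). Lysed, then HTRF anti-pH2AX(S139)-cryptate/anti-H2AX-d2 detection after 24 hr at room temperature; emissions 665 and 620 nm.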
A short description of experiment [10]: qHTS assay to identify small molecule antagonists of the estrogen related receptor (ERR) signaling pathway from Tox21 library (AID 1224848). Further: nearly all actives have a fitted effect of over 50% in size. Further: potency means the concentration at half of the fitted maximal effect. The method in brief:
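Screening used an ERR reporter line supplied by NTP, exposed for 18 h at 37 C to library compounds delivered in DMSO. Signal was luciferase luminescence developed with ONE-Glo at room temperature for 30 min.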

Experiment [11] is described as follows: qHTS assay to identify small molecule agonists of the estrogen related receptor (ERR) signaling pathway from Tox21 library (AID 1224849; calls by dose curve; further: nearly all actives have a fitted effect of over 15% in size). The settings on record: ERR reporter cell line, ONE-Glo luciferase, 18 h; at 92.4 µM (top of the series) unless noted. The method in brief:
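ERR cells, 6 h pre-incubation 37 C/5% CO2; cpd in DMSO pinned; 18 h 37 C; ONE-Glo added, 30 min RT; luminescence read. Agonist mode, qHTS.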

Experiment [12] in a line: qHTS RealTime-Glo MT Cell Viability Assay in HepG2 cells - 24 hour (AID 1224867). Further: nearly all actives have a fitted effect of over 50% in size. Further: potency means the concentration at half of the fitted maximal effect. The method in brief:
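Real-time, nonlytic viability: 600 HepG2 cells/well mixed with NanoLuc enzyme plus prosubstrate; 5 h settle, compound (DMSO) added by pintool; luminescence monitored over 40 h at 37 C.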

Experiment [13] in a line: A CellTox Green Cytotoxicity Assay to monitor cytotoxicity in HEK293 cells - 0 hour (AID 1224869). Further: nearly all actives have a fitted effect of over 50% in size. The method in brief: (§1)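 Nonlytic real-time cytotoxicity: HEK293 + CellTox Green reagent plated, 5 h preincubation, pintool compound addition (23 nL in DMSO), 37 C for 40 h, fluorescence measured at successive time points.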
Experiment [14] in a line: qHTS RealTime-Glo MT Cell Viability Assay in HepG2 cells - 40 hour (AID 1224870). Further: nearly all actives have a fitted effect of over 50% in size. Further: potency means the concentration at half of the fitted maximal effect. An outline of the steps:
(§2)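 HepG2 cells mixed with RealTime-Glo MT reagents (NanoLuc plus cell-permeant prosubstrate) were seeded at 600 cells/well, incubated 5 h at 37 C/5% CO2, then pinned with compounds in DMSO; nonlytic luminescence tracked viability during 40 h treatment.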

The nature of experiment [15]: qHTS RealTime-Glo MT Cell Viability Assay in HEK293 cells - 16 hour (AID 1224872). Further: nearly all actives have a fitted effect of over 50% in size. Further: potency means the concentration at half of the fitted maximal effect. The method in brief:
(§3)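 Cells + reagent dispensed (600 cells/well, HEK293) → 5 h at 37 C/5% CO2 → 23 nL compound in DMSO pinned → 40 h at 37 C → luminescence read at 0, 8, 16, 24, 32, 40 h.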

Experiment [16] is described as follows: qHTS assay to identify small molecule agonists of H2AX - cell viability counter screen (AID 1224847; calls by dose curve; further: nearly all actives have a fitted effect of over 30% in size; further: potency means the concentration at half of the fitted maximal effect). The method in brief: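 Cytotoxicity counter screen in wild-type CHO-K1 cells: a 3 hr compound treatment at 37C across 15 concentrations, followed by CellTiter-Glo luminescence to gauge viable cells.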
A short description of experiment [17]: qHTS RealTime-Glo MT Cell Viability Assay in HEK293 cells - 32 hour (AID 1224868). Further: nearly all actives have a fitted effect of over 50% in size. Further: potency means the concentration at half of the fitted maximal effect. An outline of the steps:
as §3

A short description of experiment [18]: A CellTox Green Cytotoxicity Assay to monitor cytotoxicity in HEK293 cells - 40 hour (AID 1224871). Further: nearly all actives have a fitted effect of over 45% in size. Further: potency means the concentration at half of the fitted maximal effect. The method in brief:
as §1

A short description of experiment [19]: qHTS assay to identify small molecule agonists of the hypoxia (HIF-1) signaling pathway (AID 1224846; active means well fitted activation curve with a large enough effect in the signal ratio in the repeat runs, not every such curve was filed as active; the % refers to the signal ratio). An outline of the steps: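 Cell line: CellSensor HRE-bla ME-180; 2,000 cells/well; 0.5% dialyzed FBS; 5 h preincubation; DMSO compound pin transfer; 17 h, 37C, 5% CO2; CCF4-AM added; bla FRET signal scored for activation.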
Experiment [20] can be described thus: qHTS RealTime-Glo MT Cell Viability Assay in HepG2 cells - 8 hour (AID 1224873). Further: nearly all actives have a fitted effect of over 55% in size. The method in brief:
as §2
On the % scale 0 is the no-effect control and ±100 the full control effect.

Chain of Nuclear receptor subfamily 1 group I member 3 (Homo sapiens) (Q14994 whole entry, looked up): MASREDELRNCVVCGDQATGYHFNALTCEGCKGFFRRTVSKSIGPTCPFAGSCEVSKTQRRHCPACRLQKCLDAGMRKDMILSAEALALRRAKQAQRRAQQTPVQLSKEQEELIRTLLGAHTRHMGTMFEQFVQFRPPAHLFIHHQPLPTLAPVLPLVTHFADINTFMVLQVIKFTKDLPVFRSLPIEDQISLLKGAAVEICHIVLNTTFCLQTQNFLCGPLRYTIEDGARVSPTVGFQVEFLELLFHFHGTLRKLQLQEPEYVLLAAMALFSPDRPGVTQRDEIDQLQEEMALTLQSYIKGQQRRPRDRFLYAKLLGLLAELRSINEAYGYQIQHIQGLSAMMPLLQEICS
Chain of Thyrotropin receptor (Homo sapiens) (P16473 whole entry, looked up): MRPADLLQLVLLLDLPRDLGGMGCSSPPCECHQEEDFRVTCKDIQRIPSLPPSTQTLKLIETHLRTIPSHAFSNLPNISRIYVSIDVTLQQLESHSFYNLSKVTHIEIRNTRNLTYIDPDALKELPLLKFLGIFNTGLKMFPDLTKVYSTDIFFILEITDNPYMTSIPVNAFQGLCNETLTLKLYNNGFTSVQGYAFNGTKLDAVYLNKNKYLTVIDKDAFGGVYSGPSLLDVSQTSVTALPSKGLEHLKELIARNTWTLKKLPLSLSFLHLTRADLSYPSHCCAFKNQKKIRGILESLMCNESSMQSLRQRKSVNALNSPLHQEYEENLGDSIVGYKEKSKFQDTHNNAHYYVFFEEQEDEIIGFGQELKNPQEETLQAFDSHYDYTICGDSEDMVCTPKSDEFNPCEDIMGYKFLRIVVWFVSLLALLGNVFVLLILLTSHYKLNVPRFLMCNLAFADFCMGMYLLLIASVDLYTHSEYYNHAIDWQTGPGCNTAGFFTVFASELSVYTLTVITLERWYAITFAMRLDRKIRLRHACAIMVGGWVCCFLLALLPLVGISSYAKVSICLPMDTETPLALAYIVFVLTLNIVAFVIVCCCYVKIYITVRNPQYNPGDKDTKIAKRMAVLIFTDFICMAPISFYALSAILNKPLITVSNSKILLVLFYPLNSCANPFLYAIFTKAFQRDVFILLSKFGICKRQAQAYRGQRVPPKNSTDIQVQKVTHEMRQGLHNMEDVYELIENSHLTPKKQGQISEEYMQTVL

In the case of `CCCOC(=O)c1ccc(O)cc1`, the Potency entry in experiment [1], in [2], in experiment [4], in [5], in [7] and in [8] was “inactive” each time. Moreover, the Potency entry in experiment [9], in experiment [10], in experiment [12], in experiment [13] and in experiment [14] was “inactive” throughout. The Potency in [3] was 54.5 µM (active); in experiment [6] it was 10.9 µM (active); in experiment [15], 49 µM (active). Further, the activity change, positive = activation in experiment [11] was 17.7% (active).

Turning to `CCC(C)(C)c1ccc(CC(C)CN2C[C@@H](C)O[C@@H](C)C2)cc1` (some centres not stated), the Potency result in experiment [1], in experiment [2], in experiment [3], in [4], in experiment [5] and in experiment [6] was “inactive” throughout. The Potency result in [12], in experiment [17], in [13], in [14] and in experiment [15] was “inactive” throughout. Also, the values for the Potency in [8], in experiment [16] and in experiment [18] were 23.9 µM (active), 55.2 µM (active) and 23.9 µM (active), respectively. For the same compound, the activity change, positive = activation in [11] was -22.5% [at 42.5 µM].

Turning to `Cc1cc(Br)ccc1NC(=O)CCl`, the Potency in [1] was 54.5 µM (active); in [2] it was 68.6 µM (active); in experiment [4], 15.4 µM (active); in [5] it was 6.11 µM (active); in experiment [8], 21.9 µM (active); in experiment [10] it was 15.4 µM (active). In addition, the figures for the Potency in [17], in [14] and in [15] were 24.5 µM (active), 43.6 µM (active) and 38.9 µM (active), respectively. Besides, the Potency result in experiment [3], in experiment [6], in experiment [7], in experiment [16] and in experiment [13] was “inactive” throughout. In addition, the activity change, positive = activation in experiment [11] is -79.8%.

On to `CC(C)C(=O)C(C)C`, for which the Potency result in experiment [1], in [2], in experiment [3], in [4], in [5] and in experiment [6] was “inactive” throughout. Moreover, the Potency result in experiment [7], in experiment [8], in [9], in [19], in [16] and in experiment [10] was “inactive” in each case. The Potency result in [12], in experiment [17], in [13], in experiment [14], in experiment [15] and in experiment [20] was “inactive” each time. For the same compound, the activity change, positive = activation in experiment [11] was 1.37%.

`CCCCCN=C(N)N/N=C/c1c[nH]c2ccc(OC)cc12`: the Potency in experiment [1] is 18.8 µM (active); in experiment [2], 16.8 µM (active); in [4] it was 21.1 µM (active); in experiment [16], 49.2 µM (active); in experiment [10] it was 15 µM (active); in experiment [12], 6.01 µM (active). Besides, the Potency in experiment [17] was 4.25 µM (active); in experiment [14], 5.35 µM (active); in experiment [18] it was 6.74 µM (active); in [15], 4.77 µM (active). Further, the Potency entry in experiment [3], in experiment [6] and in [13] was “inactive” in each case. Besides, the activity change, positive = activation in experiment [11] is -70.2% [at 42.5 µM].

As for `COc1cc(OC)nc(NC(=O)NS(=O)(=O)Nc2ccccc2C(=O)N(C)C)n1`, the Potency result in experiment [1], in experiment [2], in experiment [3], in experiment [4], in [5] and in experiment [7] was “inactive” each time. For the same compound, the Potency entry in experiment [8], in experiment [9], in experiment [19], in [16], in experiment [10] and in [12] was “inactive” in each case. For the same compound, the Potency entry in experiment [17], in experiment [13], in experiment [14], in [18], in experiment [15] and in [20] was “inactive” each time. In experiment [11], the activity change, positive = activation is -7.75%.
